For seven molecules, Percent Effect results are on record in ChEMBL document CHEMBL3988442, “University of Dundee, Small-Polar-MMV Screening Library” (2021).

Common to all, as to design: scale not given: direction of the effect not stated beside the values
Experiment [1] deals with Protein translocase subunit SecA (Escherichia coli (strain K12)) (UniProt P10408). The experiment in a line: Assay to Identify E. coli SecA ATPase Inhibitors. Type of experiment: functional. Conditions: 30 µM.
Experiment [2] deals with T1, Ubiquitin-activating enzyme e1, putative (Leishmania donovani (strain BPK282A1)) (UniProt E9BSI1).
T1 sequence (whole entry): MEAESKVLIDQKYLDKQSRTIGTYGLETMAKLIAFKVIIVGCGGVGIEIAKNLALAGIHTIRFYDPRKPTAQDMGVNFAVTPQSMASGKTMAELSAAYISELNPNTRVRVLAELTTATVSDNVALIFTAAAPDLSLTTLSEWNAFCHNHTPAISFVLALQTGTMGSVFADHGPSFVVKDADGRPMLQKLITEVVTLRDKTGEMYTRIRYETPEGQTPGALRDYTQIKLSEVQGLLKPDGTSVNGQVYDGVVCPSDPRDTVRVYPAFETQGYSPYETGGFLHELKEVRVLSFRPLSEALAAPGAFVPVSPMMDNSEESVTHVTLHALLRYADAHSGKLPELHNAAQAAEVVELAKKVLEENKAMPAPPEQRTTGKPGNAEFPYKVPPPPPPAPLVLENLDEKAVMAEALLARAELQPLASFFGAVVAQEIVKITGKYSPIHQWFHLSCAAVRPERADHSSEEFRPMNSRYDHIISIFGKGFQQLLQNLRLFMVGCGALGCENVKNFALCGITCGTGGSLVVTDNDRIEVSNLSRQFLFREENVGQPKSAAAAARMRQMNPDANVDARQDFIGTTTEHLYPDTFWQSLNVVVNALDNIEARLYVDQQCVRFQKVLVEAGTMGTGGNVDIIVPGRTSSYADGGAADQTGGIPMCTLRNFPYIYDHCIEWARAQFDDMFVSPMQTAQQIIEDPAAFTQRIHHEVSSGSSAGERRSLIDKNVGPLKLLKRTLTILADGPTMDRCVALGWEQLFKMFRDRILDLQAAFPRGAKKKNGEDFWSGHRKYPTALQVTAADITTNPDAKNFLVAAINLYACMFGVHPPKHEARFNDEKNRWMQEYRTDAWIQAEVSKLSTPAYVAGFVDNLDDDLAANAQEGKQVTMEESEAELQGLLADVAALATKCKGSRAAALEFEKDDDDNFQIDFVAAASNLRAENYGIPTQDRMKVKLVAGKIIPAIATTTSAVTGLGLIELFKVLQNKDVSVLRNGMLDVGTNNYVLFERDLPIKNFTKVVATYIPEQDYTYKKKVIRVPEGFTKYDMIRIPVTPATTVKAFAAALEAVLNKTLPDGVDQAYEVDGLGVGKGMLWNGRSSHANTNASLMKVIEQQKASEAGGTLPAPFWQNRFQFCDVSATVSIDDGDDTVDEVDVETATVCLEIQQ
Put plainly: Leishmania donovani Ubiquitin Activating Enzyme (LdE1). It counts as functional. The settings on record: 30 µM.

In experiment [3] the target is T2, Aspartate--tRNA(Asp/Asn) ligase (Mycobacterium tuberculosis (strain ATCC 25618 / H37Rv)) (UniProt P9WFW3). Also: in the data most compounds retested in dose-response had high values.
T2 sequence (whole entry): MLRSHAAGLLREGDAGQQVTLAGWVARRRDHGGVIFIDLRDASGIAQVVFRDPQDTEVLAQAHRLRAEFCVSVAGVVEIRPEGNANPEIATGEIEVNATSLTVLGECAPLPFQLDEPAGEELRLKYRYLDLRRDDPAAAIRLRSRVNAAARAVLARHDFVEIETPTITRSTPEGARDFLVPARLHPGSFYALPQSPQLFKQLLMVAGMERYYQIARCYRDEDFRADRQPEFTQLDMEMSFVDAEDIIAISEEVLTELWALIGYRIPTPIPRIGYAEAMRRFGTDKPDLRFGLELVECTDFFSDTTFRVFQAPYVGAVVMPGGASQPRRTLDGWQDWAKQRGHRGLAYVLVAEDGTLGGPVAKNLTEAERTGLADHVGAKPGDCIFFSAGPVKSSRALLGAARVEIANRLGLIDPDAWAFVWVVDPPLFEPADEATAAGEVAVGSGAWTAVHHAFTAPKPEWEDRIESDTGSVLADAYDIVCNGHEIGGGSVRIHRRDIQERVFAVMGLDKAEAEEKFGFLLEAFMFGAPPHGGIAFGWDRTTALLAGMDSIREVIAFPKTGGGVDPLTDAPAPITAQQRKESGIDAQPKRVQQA
Put plainly: Assay for Asp RNA synthetase-1 from Mycobacterium tuberculosis. It counts as functional. Conditions: 30 µM.

The target in experiment [4] is Sialic acid-binding Ig-like lectin 9 (Homo sapiens) (UniProt Q9Y336). The experiment in a line: Hs-Siglec9 ALPHAscreen SOP 20170721. Conditions: 10 µM. On the technique in general: Alpha assays give light when donor and acceptor beads are brought close together.
Sequence of Sialic acid-binding Ig-like lectin 9 (Homo sapiens) (Q9Y336 whole entry): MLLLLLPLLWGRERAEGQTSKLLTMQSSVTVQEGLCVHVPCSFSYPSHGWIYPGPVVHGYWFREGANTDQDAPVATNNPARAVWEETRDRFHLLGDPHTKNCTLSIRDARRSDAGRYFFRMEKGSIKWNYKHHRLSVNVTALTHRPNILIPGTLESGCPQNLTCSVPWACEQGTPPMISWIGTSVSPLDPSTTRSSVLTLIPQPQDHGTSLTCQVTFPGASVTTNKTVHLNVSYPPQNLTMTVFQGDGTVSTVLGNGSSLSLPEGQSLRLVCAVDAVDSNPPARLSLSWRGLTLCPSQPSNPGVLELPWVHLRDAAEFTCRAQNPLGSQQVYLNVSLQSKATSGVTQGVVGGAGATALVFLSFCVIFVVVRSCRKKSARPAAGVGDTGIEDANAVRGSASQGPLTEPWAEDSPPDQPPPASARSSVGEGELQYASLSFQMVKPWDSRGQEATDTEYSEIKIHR
The next experiment concerns Trypanosoma cruzi. The experiment in a line: Trypanosoma cruzi phosphomannomutase and mannose-1-phosphate guanylyltransferase assay. Type of experiment: functional. Conditions: 10 µM.
The target in experiment [5] is T3, Arginase-2, mitochondrial (Homo sapiens) (UniProt P78540).
T3 sequence (whole entry): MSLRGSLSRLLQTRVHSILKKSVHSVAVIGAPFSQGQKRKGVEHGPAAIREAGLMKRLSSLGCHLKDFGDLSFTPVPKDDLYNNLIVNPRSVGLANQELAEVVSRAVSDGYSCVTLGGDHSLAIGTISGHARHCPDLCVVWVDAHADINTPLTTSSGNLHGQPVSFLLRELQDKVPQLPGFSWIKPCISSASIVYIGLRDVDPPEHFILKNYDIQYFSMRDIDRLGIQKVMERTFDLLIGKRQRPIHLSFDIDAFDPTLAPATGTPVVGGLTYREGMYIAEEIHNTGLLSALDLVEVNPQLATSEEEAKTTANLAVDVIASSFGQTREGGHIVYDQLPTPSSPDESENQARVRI
The experiment in a line: in vitro enzyme assay to detect the production of urea directly proportional to the activity of Arginase II. Also: in the data most compounds retested in dose-response had high values. Type of experiment: functional. Conditions: 33.3 µM.

Experiment [6] has as its target T4, Proteasome subunit beta (Trypanosoma cruzi) (UniProt O96673).
T4 sequence (whole entry): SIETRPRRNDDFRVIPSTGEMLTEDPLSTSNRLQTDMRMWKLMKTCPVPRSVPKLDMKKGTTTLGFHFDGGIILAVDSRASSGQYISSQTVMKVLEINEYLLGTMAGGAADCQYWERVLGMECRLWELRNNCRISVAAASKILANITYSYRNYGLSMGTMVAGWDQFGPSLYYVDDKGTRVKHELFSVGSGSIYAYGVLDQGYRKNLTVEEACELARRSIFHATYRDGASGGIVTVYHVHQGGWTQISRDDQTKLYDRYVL
Put plainly: Trypanosoma cruzi proteasome chymotrypsin-like activity (TcProtChymo) assay. Also: in the data most compounds retested in dose-response had high values. It counts as functional. The settings on record: 9.37 µM.

For the next experiment, the species on record is Homo sapiens. The experiment in a line: To identify inhibition of the IFN signalling (Jak-Stat) pathway via expression of an eGFP reporter gene under the control of an IFN-stimulated response element (ISRE) containing MxA promoter. Type of experiment: functional. Conditions: 30 µM. For orientation: A reporter such as luciferase makes a cellular process visible.

Experiment [7] deals with Shiga toxin 2 (Escherichia coli O157:H7) (UniProt P09385+P09386). The experiment in a line: E. coli 0.157:H7 Shiga Toxin SOP - stx2 screening assay. It counts as functional. The settings on record: 30 µM.
The target in experiment [8] is T5, Tyrosyl-tRNA synthetase, putative (Trypanosoma cruzi (strain CL Brener)) (UniProt Q4DSP6).
T5 sequence (whole entry): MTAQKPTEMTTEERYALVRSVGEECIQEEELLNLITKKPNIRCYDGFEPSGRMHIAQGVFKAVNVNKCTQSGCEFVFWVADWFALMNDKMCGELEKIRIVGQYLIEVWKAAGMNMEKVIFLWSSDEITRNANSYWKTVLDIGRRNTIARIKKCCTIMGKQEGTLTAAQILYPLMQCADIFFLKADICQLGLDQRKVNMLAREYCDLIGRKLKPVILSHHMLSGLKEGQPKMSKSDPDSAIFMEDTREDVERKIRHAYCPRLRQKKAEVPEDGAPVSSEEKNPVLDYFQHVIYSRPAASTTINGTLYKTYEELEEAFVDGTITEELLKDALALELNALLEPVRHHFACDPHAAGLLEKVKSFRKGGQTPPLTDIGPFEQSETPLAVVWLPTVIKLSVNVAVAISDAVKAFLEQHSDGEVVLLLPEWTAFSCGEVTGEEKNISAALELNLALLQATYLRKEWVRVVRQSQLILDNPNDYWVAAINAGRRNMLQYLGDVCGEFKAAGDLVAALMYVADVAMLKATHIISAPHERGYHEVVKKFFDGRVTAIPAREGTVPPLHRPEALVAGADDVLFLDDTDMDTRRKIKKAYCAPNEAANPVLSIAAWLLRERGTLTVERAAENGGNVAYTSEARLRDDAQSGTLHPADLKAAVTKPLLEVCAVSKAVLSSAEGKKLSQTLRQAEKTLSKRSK
The experiment in a line: Trypanosoma cruzi tyrosyl tRNA synthetase (TcYRS) _High Tyrosine SOP. Also: in the data most compounds retested in dose-response had high values. Type of experiment: functional. The settings on record: 30 µM.

The target of experiment [9] is T5, Tyrosyl-tRNA synthetase, putative (Trypanosoma cruzi (strain CL Brener)). Put plainly: Trypanosoma cruzi tyrosyl tRNA synthetase (TcYRS) SOP. It counts as functional. The settings on record: 30 µM.
For experiment [10], the target named is Chromo domain-containing protein 1 (Saccharomyces cerevisiae (strain ATCC 204508 / S288c) (Baker's yeast)) (UniProt P32657). Put plainly: ScCHD-1 Enzyme Inhibition Assay. Also: in the data most compounds retested in dose-response had high values. Type of experiment: functional. The settings on record: 30 µM.
Sequence of Chromo domain-containing protein 1 (Saccharomyces cerevisiae (strain ATCC 204508 / S288c) (Baker's yeast)) (P32657 whole entry, the tested form may be a part): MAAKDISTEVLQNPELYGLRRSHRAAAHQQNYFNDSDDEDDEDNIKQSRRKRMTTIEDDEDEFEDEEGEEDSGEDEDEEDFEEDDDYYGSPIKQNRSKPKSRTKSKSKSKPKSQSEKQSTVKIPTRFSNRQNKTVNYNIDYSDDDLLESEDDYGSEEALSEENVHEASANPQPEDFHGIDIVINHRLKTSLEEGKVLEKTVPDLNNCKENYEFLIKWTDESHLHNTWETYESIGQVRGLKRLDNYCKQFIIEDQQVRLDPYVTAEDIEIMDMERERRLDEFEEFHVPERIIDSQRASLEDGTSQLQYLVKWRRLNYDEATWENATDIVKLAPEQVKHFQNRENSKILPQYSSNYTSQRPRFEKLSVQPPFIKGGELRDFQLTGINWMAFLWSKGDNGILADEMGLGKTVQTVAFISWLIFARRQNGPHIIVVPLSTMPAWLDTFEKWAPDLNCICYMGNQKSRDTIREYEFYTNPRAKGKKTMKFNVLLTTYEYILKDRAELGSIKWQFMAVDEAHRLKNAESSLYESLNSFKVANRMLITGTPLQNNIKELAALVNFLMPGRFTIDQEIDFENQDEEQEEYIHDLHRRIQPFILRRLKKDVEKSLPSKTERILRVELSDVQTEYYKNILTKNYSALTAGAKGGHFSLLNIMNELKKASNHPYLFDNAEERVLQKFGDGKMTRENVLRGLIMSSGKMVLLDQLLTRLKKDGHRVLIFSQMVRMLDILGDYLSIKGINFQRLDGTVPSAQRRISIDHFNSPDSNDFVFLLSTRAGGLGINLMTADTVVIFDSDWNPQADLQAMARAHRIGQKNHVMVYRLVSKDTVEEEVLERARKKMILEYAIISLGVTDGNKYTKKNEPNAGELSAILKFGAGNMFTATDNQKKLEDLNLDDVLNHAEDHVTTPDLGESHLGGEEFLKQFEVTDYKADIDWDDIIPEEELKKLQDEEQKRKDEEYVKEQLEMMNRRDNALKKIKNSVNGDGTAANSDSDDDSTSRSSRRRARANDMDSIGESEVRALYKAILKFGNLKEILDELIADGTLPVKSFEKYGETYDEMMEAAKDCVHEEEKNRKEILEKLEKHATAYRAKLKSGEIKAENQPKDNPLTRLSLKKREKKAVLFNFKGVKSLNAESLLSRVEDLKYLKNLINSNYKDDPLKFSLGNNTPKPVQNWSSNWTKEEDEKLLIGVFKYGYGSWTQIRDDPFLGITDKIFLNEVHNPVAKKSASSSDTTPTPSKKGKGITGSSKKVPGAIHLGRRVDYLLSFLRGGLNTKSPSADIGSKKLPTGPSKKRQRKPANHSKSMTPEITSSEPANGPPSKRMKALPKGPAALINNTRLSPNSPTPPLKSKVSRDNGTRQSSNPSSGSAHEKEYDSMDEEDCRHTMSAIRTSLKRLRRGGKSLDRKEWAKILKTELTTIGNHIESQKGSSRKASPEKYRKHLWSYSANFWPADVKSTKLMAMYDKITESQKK

For part of these data: Measured potencies and affinities stand elsewhere.

Sequence of Protein translocase subunit SecA (Escherichia coli (strain K12)) (P10408 whole entry): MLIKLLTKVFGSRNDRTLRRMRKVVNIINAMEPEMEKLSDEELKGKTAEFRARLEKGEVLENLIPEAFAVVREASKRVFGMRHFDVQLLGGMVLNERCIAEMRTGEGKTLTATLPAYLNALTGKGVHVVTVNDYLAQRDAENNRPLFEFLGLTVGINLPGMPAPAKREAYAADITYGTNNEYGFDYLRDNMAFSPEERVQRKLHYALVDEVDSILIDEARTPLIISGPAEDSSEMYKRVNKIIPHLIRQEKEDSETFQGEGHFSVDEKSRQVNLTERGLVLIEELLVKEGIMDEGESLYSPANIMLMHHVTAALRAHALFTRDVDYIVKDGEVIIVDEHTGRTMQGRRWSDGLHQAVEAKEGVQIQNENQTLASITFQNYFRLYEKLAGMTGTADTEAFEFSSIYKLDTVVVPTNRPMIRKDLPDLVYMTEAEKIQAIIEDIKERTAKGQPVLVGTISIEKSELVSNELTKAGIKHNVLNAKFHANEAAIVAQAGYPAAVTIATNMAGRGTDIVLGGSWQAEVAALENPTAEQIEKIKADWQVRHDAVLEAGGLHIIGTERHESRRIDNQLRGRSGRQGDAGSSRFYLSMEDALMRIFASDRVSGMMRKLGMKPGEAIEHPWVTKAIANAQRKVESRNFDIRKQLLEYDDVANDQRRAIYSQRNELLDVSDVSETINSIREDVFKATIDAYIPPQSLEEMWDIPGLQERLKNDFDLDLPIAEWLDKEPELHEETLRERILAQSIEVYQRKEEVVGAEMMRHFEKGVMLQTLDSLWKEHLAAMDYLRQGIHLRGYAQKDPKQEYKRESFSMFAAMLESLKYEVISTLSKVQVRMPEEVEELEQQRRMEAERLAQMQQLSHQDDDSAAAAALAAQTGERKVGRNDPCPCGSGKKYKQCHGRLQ

Turning to `CN(C)CCN1CCCC12CCN(C(=O)c1cccnc1)CC2`, the Percent Effect in experiment [1] was -0.609%; in experiment [2] it was 3.9%; in [3], 1.98%; in experiment [4], -1.37%; in the experiment with Trypanosoma cruzi it was 0.563%; in experiment [5], 4.11%. Further, the Percent Effect in experiment [6] is 8.5%; in the experiment filed under Homo sapiens, -12.2%; in experiment [7], -15.3%; in experiment [8] it was 3.87%; in experiment [9], 7.5%; in experiment [10], 1.23%.
For the molecule `CC(C)c1nccc([C@H]2C[C@@H]3CCN(Cc4ccoc4)C[C@H]3O2)n1`, the Percent Effect was -3.97% in experiment [1]; -6.49% in [2]; -4.77% in experiment [3]; -2.81% in experiment [4]; 6.13% in the experiment on Trypanosoma cruzi; -6.48% in [5]. The Percent Effect in [6] was 16.7%; in the experiment filed under Homo sapiens it was -14.2%; in experiment [7], 3.27%; in experiment [8] it was 5.79%; in [9] it was 0%; in experiment [10], -1.73%.
As to `COCCNC(=O)c1cn(C(C)(C)C)c2ncccc12`, the Percent Effect in experiment [1] was 107%; in experiment [2], 6.67%; in experiment [3], 2.31%; in experiment [4], -7.99%; with Trypanosoma cruzi it was 0.197%; in experiment [5], 6.2%. The Percent Effect in [6] was 11%; in the experiment filed under Homo sapiens, 3.2%; in experiment [7] it was 4%; in experiment [8], 0%; in experiment [9], 10%; in experiment [10], -17.6%.
With `c1ccc(CN2CCC3(CC2)CCN(Cc2cccs2)C3)nc1`, the Percent Effect is -3.68% in experiment [1]; 11.7% in experiment [2]; 1.23% in experiment [3]; -8.25% in experiment [4]; -1.31% with Trypanosoma cruzi; -0.457% in experiment [5]. Besides, the Percent Effect was 6.61% in experiment [6]; -11.1% in the experiment listed under Homo sapiens; -13.1% in [7]; 8.7% in experiment [8]; -12.5% in experiment [9]; -12% in [10].
Consider `Cc1nc(CN2CCO[C@H]3[C@@H](OCc4ccccn4)CC[C@@H]32)cs1`, for which the Percent Effect in experiment [1] was -6.18%; in experiment [2], 9.09%; in experiment [3], 3.07%; in experiment [4], -6.32%; in the experiment on Trypanosoma cruzi it was -3.6%; in experiment [5], -2.43%. Further, the Percent Effect is 10.2% in [6]; 4.6% in the experiment listed under Homo sapiens; -1.17% in experiment [7]; 4.74% in experiment [8]; 7.69% in experiment [9]; -4.92% in experiment [10].
In the case of `NC(=O)CN1CCCN(C(=O)Cc2ccc(F)c(Br)c2)CC1`, the Percent Effect was -6.33% in experiment [1]; 10.7% in experiment [2]; -0.338% in experiment [3]; -0.341% in [4]; -3.61% in the experiment with Trypanosoma cruzi; -0.444% in [5]. Besides, the Percent Effect is 12.6% in experiment [6]; -6.89% in the experiment listed under Homo sapiens; -17.2% in experiment [7]; 4.74% in experiment [8]; 7.69% in [9]; -9.76% in [10].
As to `O=C1CC[C@H]2[C@H](CCN2Cc2ccccn2)N1CC1CCOCC1`, the Percent Effect in [1] was -3.55%; in experiment [2], 9.09%; in [3], -4.23%; in experiment [4] it was -1.65%; in the experiment with Trypanosoma cruzi it was -5.63%; in [5], 2.74%. Further, the Percent Effect was 3.35% in experiment [6]; 8.69% in the experiment listed under Homo sapiens; -14% in [7]; -0.966% in [8]; 2.5% in experiment [9]; -0.494% in [10].
